# Sampled rows, rich in hits. Any-hit rate of the full collection: about 4%.
# GALC G270D act = galactocerebrosidase G270D activity enhancement, cell-based | P54803 | 145M-Twi-hGALC-G270D cells (Twitcher mouse brain line with human GALC G270D), HMU-beta-Gal fluorescence, 48 h | Potency, µM (highest dose often 57.5 µM), actives largely listed as activators | 45,000 tested, 0.1% active; further: potency means the concentration at half of the fitted maximal effect; 0% is about no effect; nearly all actives have a fitted effect of over 65% in size
#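 Live 145M-Twi cells (Twitcher mouse brain-derived, GALC-null) stably expressing human GALC-G270D, with a wild-type GALC line, were compound-treated. Residual GALC activity was then read as fluorescence from 0.1 mM final HMU-β-gal at pH 5.2; higher signal means activation.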
# NTMT1 inh = blocks human N-terminal methyltransferase 1 activity; 59,000 tested, 2.5% active; AID 1645870; Q9BV86; Potency, µM (top dose mostly 114 µM), without a hit: at the highest dose activity change, negative = inhibition, most hits filed as inhibitors; NTMT1 MTase-Glo SAH luminescence, purified enzyme;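 further: potency means the concentration at half of the fitted maximal effect; plate controls were DMSO vehicle for no effect and no enzyme for full effect; nearly all actives have a fitted effect of over 65% in size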
# Target sequence (Q9BV86 whole entry, looked up): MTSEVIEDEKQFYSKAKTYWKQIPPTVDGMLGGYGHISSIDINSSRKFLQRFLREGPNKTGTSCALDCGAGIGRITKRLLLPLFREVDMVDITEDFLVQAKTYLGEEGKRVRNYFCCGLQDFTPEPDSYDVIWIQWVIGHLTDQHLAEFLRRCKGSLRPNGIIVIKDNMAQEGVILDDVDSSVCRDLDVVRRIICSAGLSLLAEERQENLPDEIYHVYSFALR
# DRV1 agonist = activates human resolvin D1 receptor GPR32. O75388. 48,000 tested, 2.5% active. CHO-K1 GPR32 beta-arrestin PathHunter luminescence, 90 min; zero percent set by DMSO-only wells. activation, % at 76.9 µM;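 active means activation of at least 60% and not above a set upper limit, about 1 call in 100 departs from these limits; inconclusive means activation of 40% to 60%, or above that upper limit; inactive means activation under 40%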; further: 0% is about no effect
#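 Agonism was scored by beta-Gal fragment complementation (chemiluminescent read, 1 h detection at ambient temperature) reporting beta-arrestin binding to GPR32 in engineered CHO-K1 cells. Compound treatment lasted 90 min at 37 C, normalized to a DMSO basal control.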
# p53null 39C tox = selectivity test: cytotoxicity in p53 null cells, nonpermissive temperature. H1299 p53-null (neo) cells, 39C, ATPlite viability, 24 h. Potency, µM (top dose mostly 46.1 µM), inactives show at the top dose activity, negative = cell killing, usual class: cytotoxic. 55,000 tested, 0.97% active. AID 904;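 further: potency means the concentration at half of the fitted maximal effect; 0% = DMSO only and -100% = full killing by 100 µM tamoxifen; nearly all actives have a fitted effect of over 50% in size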
#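 ATP-luminescence viability readout (ATPlite, 20 min RT) after 24 hr compound treatment at 39C of H1299-neo or H1299-p53A138V cells; titration up to 46 uM; normalized to DMSO and 100 uM tamoxifen; Hill-fit AC50.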
# OvCa metastasis = inhibitors of ovarian cancer cell adhesion and invasion in omental model; SKOV3ip1-GFP adhesion/invasion on 3D omental model, fluorescence; Potency, µM (highest dose often 45.8 µM), inactives show at the highest dose activity change, negative = inhibition, most hits filed as inhibitors; 46,000 tested, 0.1% active; AID 1963576;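 further: potency means the concentration at half of the fitted maximal effect; plate controls were DMSO wells for no effect and tomatine positive control wells for full effect; nearly all actives have a fitted effect of over 65% in size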
#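 A 3D layer of primary human omental fibroblasts, mesothelial cells, fibronectin and collagen I, grown 48 hr, received SKOV3ip1-GFP cells in serum-free medium plus compounds at 0.36-46 umol/L. After 2 hr RT and 16 hr 37 C, fixed adherent GFP cells were counted; normalized to DMSO and tomatine.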
# p53null 32C kill = selectivity test: cytotoxicity in p53 null cells, permissive temperature. H1299-neo p53 null cells, ATP luminescence, 24 h, 32C. Potency, µM (doses to about 46.1 µM), for inactives: top-dose activity change, negative = cytotoxicity, usual class: cytotoxic. 55,000 tested, 0.62% active. AID 903;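 further: potency means the concentration at half of the fitted maximal effect; 0% = DMSO only and -100% = full killing by 100 µM tamoxifen; nearly all actives have a fitted effect of over 55% in size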
#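 Cytotoxicity: H1299-neo (no p53), 32C, 24 h treatment. Concentrations up to 46 uM. Readout cellular ATP, luminescence. Normalization to DMSO basal and tamoxifen 100 uM maximal kill.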
# Active calls of the source: *; i = inactive; ? = inconclusive; . = no result shown; ! = a repeat was not active; [ ] = another dose, or the depositor's remark. Unless noted, the call rests on the fitted dose curve; in most records, active means well fitted curve in the direction sought with a large enough effect; inconclusive means small, poorly fitted or top-dose-only effect, or another doubt; inactive means no such curve, though single readings can be large; an effect the other way counts as inactive or inconclusive.
SMILES,GALC G270D act,NTMT1 inh,DRV1 agonist,p53null 39C tox,OvCa metastasis,p53null 32C kill
COc1cc(OC)c(/C=C/S(=O)(=O)Cc2ccc(OC)c(OP(=O)(O)O)c2)c(OC)c1,.,5%,.,.,.,.
O=[N+]([O-])c1ccccc1NCc1ccc(O)c2ncccc12,.,-5%,.,.,.,.
O=C(OCC#CCSc1nnc(-c2ccc3ccccc3c2)o1)c1cccc(F)c1,.,10%[57.5 µM],.,.,.,.
COC(=O)c1cc2sc(Cl)cc2n1CC(=O)Nc1cc(OC)cc(OC)c1,i,5%,89*,-15%,7%,-2%
COc1cc2ccccc2cc1C(=O)Nc1ccc2oc(-c3cccc(Cl)c3Cl)nc2c1,i,79µM*,0,37%,-2%,3%
Cc1ccc(NS(=O)(=O)c2ccc3nc(-c4ccccc4)[nH]c3c2)c(Cl)c1,i,-4%,104*,-24%,?,-8%
CCCNS(=O)(=O)c1ccc2nc(NC(=O)c3ccc(F)cc3)sc2c1,i,8.9µM*,-19,-8%,22%,-10%
CCS(=O)(=O)c1oc(-c2ccc(F)cc2)nc1S(=O)(=O)c1ccccc1,i,2%,-18,28%,-8%,?
Cc1cc(O)c(C(C)C)cc1Cl,i,18%[57.5 µM],86*,.,.,.
COc1cc(NC(=O)c2nnn(Cc3ccc(F)cc3)c2N)cc(OC)c1,i,9%,79*,-7%,i,2%
O=C(Cn1c(=O)oc2cc(S(=O)(=O)NCc3ccccc3)ccc21)NCc1ccc(F)cc1,i,-1%,111*,3%,0%,?
Cc1ccccc1-c1nc(CN2CCCC(C(=O)NCc3ccc(Cl)cc3)C2)c(C)o1 (stereo unspecified),i,-6%,23,-8%,i,2%
CC(=O)OC1C(CO)OC(O[C@H]2[C@H](OC(=O)[C@]34CCC(C)(C)C[C@H]3C3=CCC5[C@@]6(C)CC[C@H](O[C@@H]7O[C@H](C(=O)O)[C@@H](O)[C@H](O[C@@H]8OC[C@@H](O)[C@H](O)[C@H]8O)[C@H]7O[C@@H]7O[C@H](CO)[C@H](O)[C@H](O)[C@H]7O)[C@@](C)(C=O)C6CC[C@@]5(C)[C@]3(C)C[C@H]4O)O[C@H](C)[C@H](OC3OC(C)C(OC4OCC(O)C(O)C4O)C(O)C3O)[C@@H]2O)C(O)C1O (stereo partly specified),.,7%[6.45 µM],.,.,.,.
CCOc1ccc(NC(=O)c2sc3ccccc3c2Cl)cc1,.,.,70*,-14%,-4%,-4%
CCOc1ccc(C2Nc3c(C)cccc3-c3cc(C)nn32)cc1 (stereo unspecified),25µM*,4%,-8,-17%,2%,17%
Cc1ccc(S(=O)(=O)N2CCC(c3nnc(-c4cccc(C)c4)o3)CC2)cc1,i,?,-14,-17%,-7%,?
COc1ccc(NC(=O)CSc2nc(-c3ccco3)cc(C(F)(F)F)n2)cc1,i,14%,95*,-24%,-3%,14%
Cc1ccc(NS(=O)(=O)c2cc3c(cc2NCC(C)(C)O)NC(=O)CC3)cc1C,.,-8%,.,.,.,.
Cc1ccc(-c2cc(C(=O)NCc3ccc(S(C)(=O)=O)cc3)c3ccccc3n2)cc1C,.,50µM*,.,.,.,.
COc1ccc(N(Cc2ccccc2)C(=O)c2nc(S(C)(=O)=O)ncc2Cl)cc1,i,21%,-8,11µM*,?,13µM*
Cc1cc(N2CCN(c3cccc(C)c3C)CC2)n2cnnc2n1,i,89µM*,6,6%,i,14%
C/C=C/C=C/C(O)=C1\C(O)=C(C)C(=O)[C@@]2(C)OC(=O)[C@@](C)(NC(=O)/C=C/C(=O)O)[C@@H]12,.,-20%[29.8 µM],.,.,.,.
CC(=O)OC1C[C@]2(C)C(O)CC(C)=C[C@H](OC(=O)c3ccc(O)cc3)C2[C@]1(O)C(C)C (stereo partly specified),.,3%[29.8 µM],.,.,.,.
CCN(CC)CCCNC(=O)c1ccc2c(c1)NC(=O)C(CS(=O)(=O)Cc1cccc(Br)c1)N2 (stereo unspecified),35µM*,?,-11,42%,-3%,-6%
O=C(Nc1cc(Cl)cc(Cl)c1)c1ccc(F)c(S(=O)(=O)NC2CCCCC2)c1,i,9%,69*,20µM*,-8%,?
